A selection: hits, their analogues and other compounds. The true share with any hit is near 12%.
Pf growth 48h – inhibits P. falciparum growth in the first generation, 48 h | Potency, µM (highest dose often 28.7 µM), usual class: inhibitors | 5.9% of 310,000 active | P. falciparum luciferase growth in erythrocytes, 48 h
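Cell-based growth assay: transgenic P. falciparum expressing firefly luciferase, cultured in red cells within RPMI 1640 containing 0.5% w/v Albumax, 24 mM bicarbonate and gentamycin. A drop in luciferase activity indicates inhibition.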
AMA1-RON2 inh – inhibitors of Plasmodium falciparum AMA1-RON2 interaction | AlphaScreen AMA1-biotinylated RON2 peptide binding | 0.2% of 360,000 active | AID 720542 | Potency, µM (titrated, usually from 58.2 µM), hits mostly inhibitors; note: nearly all actives have a fitted effect of over 45% in size
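AMA1 (3D7) with his tag at 25 nM final met compounds first, then biotinylated RON2 peptide at 25 nM; detection used donor plus acceptor beads, 10 µg/mL apiece, read by AlphaScreen after 30 min at room temperature.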
SARS PLP yeast – inhibitors of SARS-CoV papain-like protease in yeast | S. cerevisiae expressing SARS-CoV PLpro, growth rescue | Potency, µM (series often up to 32.9 µM), actives largely listed as activators | 0.19% of 330,000 active | AID 485353; calls by dose curve; note: nearly all actives have a fitted effect of over 55% in size
Pf growth 96h – P. falciparum growth inhibition at 96 hour, primary screen for plastid delayed-death inhibitors; P. falciparum luciferase reporter growth, 96 h; 6.9% of 320,000 active; AID 504834; Potency, µM (highest dose often 28.7 µM), actives largely listed as inhibitors
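Parasite growth measured via integrated firefly luciferase reporter in P. falciparum. Infected erythrocytes at 2% hematocrit, 0.05% parasitemia final were treated 96 hours at 37 C under 5% CO2, and luminescence was read.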
NS1 function inh – blocks influenza NS1 protein function | 0.4% of 270,000 active | Potency, µM (series often up to 46.1 µM); calls by dose curve; note: actives are rising curves; nearly all actives have a fitted effect of over 50% in size
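Compounds were scored for reversing the slow growth caused by influenza A NS1 in S. cerevisiae, measured by optical density at 600 nm. Assay medium contained 2% galactose at pH 6.0; NS1-free yeast of the same strain were the positive control.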
HCV inhibitor – HCV inhibition. Huh7.5.1 HCVcc-Cre infection, luciferase reporter, 44 h. Potency, µM (series often up to 41.8 µM), most hits filed as inhibitors. 3.4% of 340,000 active. AID 651820
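Luciferase read-out (15 sec integration) after a 15 min room-temperature substrate step quantifies HCVcc-Cre infection. Cells, 1,000 per well, had compound added 4 h post-plating, then virus at ~0.5 moi, and were cultured 44 h.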
A number is an active result; . = inactive; ? = inconclusive; / = no result shown; [ ] = another dose, or the depositor's remark. Unless noted, calls come from the whole dose curve; as a rule, active = well fitted curve in the direction sought with a large enough effect; inconclusive = small, poorly fitted or top-dose-only effect, or another doubt; inactive = no such curve, though single readings can be large; an effect the other way counts as inactive or inconclusive.

SMILES	Pf growth 48h	AMA1-RON2 inh	SARS PLP yeast	Pf growth 96h	NS1 function inh	HCV inhibitor
O=C(Nc1ccc(Cl)c(Cl)c1)c1ccncc1	.	.	.	14.7µM	.	.
CC(C)N(Cc1nnc(-c2ccc(Cl)cc2)o1)C(=O)c1cc2ccccc2o1	.	.	.	?	/	.
N=C(N)S[C@H]1c2ccccc2-c2cc([N+](=O)[O-])ccc21	/	/	/	/	.	/
CCOc1ccc(C(=S)N2CCCC2)c(OCC)c1	?	.	.	?	.	.
Cc1cccc(N2CCN(C(=S)Nc3ccc4nc5n(c(=O)c4c3)CCCCC5)CC2)c1C	.	.	.	?	.	6.3µM
COCCN1C(=O)N[C@@H](c2cccs2)C(C(C)=O)=C1C	/	.	/	/	/	.
CCn1c(SCC(=O)c2ccc(Cl)cc2)nnc1-c1ccoc1C	?	.	?	15µM	.	?
COc1cccc(C2(C)NC(=O)N(CC(=O)Nc3ccc(N4CCOCC4)cc3)C2=O)c1 (configuration not stated)	/	.	.	/	/	.
Cc1cc(C(=O)Nc2ccc(Br)cc2)c2ccccc2n1	.	.	/	.	.	.
CC(=O)N1c2ccc(S(=O)(=O)N3CCC(C(=O)NCCc4ccc(Cl)cc4)CC3)cc2CC1C (configuration not stated)	?	.	.	.	.	10µM
CN(C)S(=O)(=O)c1cccc(NC(=O)c2cccc(NS(=O)(=O)c3ccccc3)c2)c1	?	.	.	.	.	12.6µM
COc1ccc(-c2csc(N3CCN(c4cc(C)nc5ccccc45)CC3)n2)cc1OC	?	.	.	?	.	2.8µM
C[C@@H]1C[C@H]2[C@@H]3CCC4=CC(=O)C=C[C@]4(C)[C@@]3(Cl)[C@@H](O)C[C@]2(C)[C@@]1(OC(=O)c1ccco1)C(=O)CCl	1.9µM	.	/	2.1µM	/	.
O=C(CCc1nc2ccccc2c(=O)[nH]1)Nc1cc(Cl)ccc1N1CCCCC1	10µM	.	.[6.58 µM]	?	/	?
COc1ccc2nc(NC(=O)CN(c3ccc(C)cc3)S(=O)(=O)c3c(C)nn(C)c3C)sc2c1	11.7µM	.	.	2.62µM	?	?
CCC(=O)NC(c1cccs1)c1ccc2cccnc2c1O (configuration not stated)	2.33µM	.	.	?	.	3.55µM
CCCCN(C(=O)CSc1nnc(-c2ccccc2)o1)c1c(N)n(CCC)c(=O)[nH]c1=O	?	.	.	.	/	.
CCOC(=O)C1CCCN(C(=O)c2ccc3oc(Cc4ccccc4)nc3c2)C1 (configuration not stated)	.	.	.	.	.	.
CC1CCN(S(=O)(=O)c2cccc(C(=O)Nc3ccccc3)c2)CC1	?	.	.	2.62µM	.	?
Cc1c(N=C/C=C2/N(C)c3ccccc3C2(C)C)c(=O)n(-c2ccccc2)n1C	.	.	.	.	.	.
CC(C)c1ccc(NC2CCCN(C(=O)c3cccs3)C2)cc1 (configuration not stated)	.	.	.	.	.	.
Cc1cccc(NC(=S)NCC(c2cccnc2)N(C)C)c1C (configuration not stated)	.	.	.	.	.	.
O=C(c1cccs1)N1CCCC(N2CCN(c3ccc(F)cc3)CC2)C1 (configuration not stated)	.	.	.	.	.	.
CC(=O)Oc1ccc2oc(/C=C/N(C)C)c([N+](=O)[O-])c2c1	/	.	.	?	.	.
O=C(COC(=O)C1=COCCO1)Nc1ccc(Br)cc1Br	/	.	.	/	/	.
SMILES	Pf growth 48h	AMA1-RON2 inh	SARS PLP yeast	Pf growth 96h	NS1 function inh	HCV inhibitor
CC1=CC(C)C2(COC(c3ccc[n+](C)c3)OC2)C(C)C1 (configuration not stated)	?	.	.	10µM	.	.
Cc1nc(CS(=O)(=O)c2ccc(Cl)cc2)cc(Sc2ccc(Cl)cc2)n1	3.3µM	.	.	2.3µM	.	?
Cc1ccc(OCCOc2ccc(S(=O)(=O)N3CCCC3)cc2C(N)=O)cc1	.	.	.	.	/	.
CCC(=O)N1CCC(C)(C(=O)Nc2ccc(OC)c(OC)c2)C1 (configuration not stated)	/	.	/	/	/	/
COC(=O)N1CCc2c(sc(NC(=O)C3COc4ccccc4O3)c2C(N)=O)C1 (configuration not stated)	15µM	.	.	?	/	.
Cc1ccc(S(=O)(=O)N(C)CCCC(=O)N2CCN(c3ccccn3)CC2)cc1	13µM	.	?	/	.	?
O=C(/C=C/c1cccs1)N1CCC2(CC1)Oc1ccc(Cl)cc1C(=O)C21CC(c2ccccc2)=NO1 (configuration not stated)	13µM	?	.	?	.	.
NC(=O)CC(NC(=O)Cc1ccc(Br)cc1)c1ccc(NCCN2CCCCC2)c([N+](=O)[O-])c1 (configuration not stated)	.	.	.	0.0104µM	.	.
CCOC(=O)[C@]12CCC=C1N(Cc1cccc3ccccc13)C(=O)[C@H](CC(=O)N1CCN(C(=O)C3CC3)CC1)C2	/	.	/	/	/	/
CC(C)C[C@H]1CN(CCCC[C@@H]2CNC(=O)C(=O)N2CC2CCCCC2)C(=O)C(=O)N1CCc1ccc(O)cc1	/	.	/	/	/	/
COc1cccc(NC(=O)CN(C)C(=O)c2oc3c(ccc4ccccc43)c2C)c1	0.26µM	.	.	0.23µM	/	.
CCOc1ccccc1-c1nc2c(s1)CCc1onc(-c3ccc(OC)cc3)c1-2	/	.	/	/	/	.
Cc1ccc(-c2nnc(N3CCN(c4ccccn4)CC3)c3ccccc23)cc1	13.1µM	?	.	.	.	?
COc1cc(-c2nnc3sc(-c4cccs4)nn23)cc(OC)c1OC	.	.	.	/	.	?
N#C/C(=C\c1ccc(Cl)cc1)C(=O)Nc1cccnc1	.	.	.	.	.	.
COc1cccc(OC)c1C(=O)NC(=S)Nc1ccc(S(=O)(=O)Nc2nccs2)cc1	13µM	.	.	.	.	.
Cc1ccc(C(=O)Nc2ncc(Cc3ccc(SC(F)F)cc3)s2)cc1	.	.	.	.	.	10µM
COc1ccc(C(CNC(=O)c2cccc(N(C)C)c2)N2CCCC2)cc1 (configuration not stated)	10µM	?	.	?	.	.
C#CCn1c2ccccc2c2nc3ccccc3nc21	.	.	.	?	.	.
Cc1ccc(NC(=O)COc2cccc3c2OC(C)(C)C3)c(O)c1	10µM	.	.	?	/	?
CCOC(=O)N1CCN(c2ccc(S(=O)(=O)N3CCC(C)CC3)cc2[N+](=O)[O-])CC1	10.4µM	.	.	9.28µM	/	?

Compound activity as filed in PubChem BioAssay.
